In PubChem BioAssay AID813 (Sanford-Burnham Center for Chemical Genomics, 2007):
Among all 64,000 compounds or so, fewer than 10 were called active.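 How the source made its calls: active means activation factor of at least 2 at 20 µM, relative to controls; inactive means the rest.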 The list is a sample of the results.

Each compound was assayed against Alkaline phosphatase, tissue-nonspecific isozyme (Homo sapiens) (UniProt P05186) (assay: human TNAP enzyme activators, primary screen, biochemical, luminescent, intermediate phosphate acceptor level (AID 813)). Details: purified TNAP, CDP-star luminescence, 100 mM DEA, 30 min; at 20 µM; active compounds read high; scale: 0 levamisole-inhibited, 1 vehicle-only enzyme.
Sequence of Alkaline phosphatase, tissue-nonspecific isozyme (Homo sapiens) (P05186 whole entry, looked up): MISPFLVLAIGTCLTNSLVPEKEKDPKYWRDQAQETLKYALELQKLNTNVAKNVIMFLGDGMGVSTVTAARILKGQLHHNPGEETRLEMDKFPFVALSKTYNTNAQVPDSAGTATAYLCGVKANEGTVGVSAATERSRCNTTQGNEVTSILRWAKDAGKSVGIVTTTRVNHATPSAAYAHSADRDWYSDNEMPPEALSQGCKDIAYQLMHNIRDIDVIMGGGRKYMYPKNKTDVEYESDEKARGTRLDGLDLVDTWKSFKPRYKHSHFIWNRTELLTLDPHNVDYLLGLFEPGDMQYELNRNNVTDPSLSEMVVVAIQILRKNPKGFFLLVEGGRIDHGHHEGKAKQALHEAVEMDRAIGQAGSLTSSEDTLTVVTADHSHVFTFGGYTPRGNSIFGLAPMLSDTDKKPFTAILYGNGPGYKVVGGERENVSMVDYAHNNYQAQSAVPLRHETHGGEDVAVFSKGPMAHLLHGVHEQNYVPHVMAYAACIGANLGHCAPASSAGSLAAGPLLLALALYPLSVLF

Activation factor, active:
OCCCN1c2ccccc2Nc2nnc(-c3ccccc3)cc21 4.3, COc1cccc(N(C(=O)c2ccn[nH]2)C2(C(=O)Nc3c(C)cccc3C)CCCCC2)c1 2.8

Activation factor, inactive:
CSCCC1NC2(C(=O)Nc3ccc(Cl)cc32)[C@@H]2C(=O)N(C3CCCC3)C(=O)[C@H]12 (stereo partly drawn) 0.9, CN(C)/C=C1/C(=O)Nc2ccccc21 0.9, CCOC(=O)Cn1c(N)c(C(=O)OC)sc1=S 0.9, O=C(NC1CCCCC1)c1ccc2c(=O)n(CC3CCCO3)c(=O)[nH]c2c1 (stereo not drawn) 1, CCOC(=O)C1=C(CNC2CCCCC2)NC(=O)NC1c1cc(C)ccc1C (stereo not drawn) 0.9, CC(CN1CCCCC1)OC(=O)c1ccccc1Cl (stereo not drawn) 1, O=C(O)c1ccc(COc2c(F)c(F)cc(F)c2F)o1 0.8, CC1(C)Cc2c(sc3nc4n(c(=N)c23)CCCCC4)CO1 0.4, COC(=O)c1ccccc1NC(=O)C1CCN(S(=O)(=O)c2cc(OC)ccc2OC)CC1 0.9, CCOC(=O)c1cc2occc2n1CC(=O)NC1CCC(C)CC1 (stereo not drawn) 0.9, CC(=O)Nc1cccc2c1[n+]([O-])c(C)c(C)[n+]2[O-] 1, O=C(CN1CCN(c2ccc(F)cc2)CC1)Nc1cccc(C(F)(F)F)c1 0.9, COc1ccc(C)cc1-n1nnnc1SCC(=O)c1cc(C)n(Cc2ccco2)c1C 0.8, CCOc1cc(/C=N/O)cc(Br)c1OC 0.9, COc1cccc(N2C(=O)CC(N3CCN(S(=O)(=O)c4ccccc4)CC3)C2=O)c1 (stereo not drawn) 1, Cc1ccccc1CSc1nnc(-c2cccnc2)n1N 0.9, Cc1cccc(C2c3c(n(C)c(=O)n(C)c3=O)N=C3c4ccccc4C(=O)C32)c1 (stereo not drawn) 0.8, N#CC1=C(N)OC2=C(C(=O)CCC2)C1C1CC=CCC1 (stereo not drawn) 0.9, COc1ccc(C(=O)CSc2nccc(=O)[nH]2)cc1 1, CCCN1Cc2cccc(C(=O)NCc3ccccc3)c2C1=O 0.9, CCOC(=O)c1c(C2CC2)csc1NC(=O)CSCc1c(C)noc1C 0.9, CN(C)Cc1c(O)ccc2occ(C(O)c3ccccc3)c12 (stereo not drawn) 0.9, COc1ccccc1-n1c(CNC(=O)c2ccccc2)nnc1SCC(=O)Nc1nnc(C)s1 1, O=C(CCCN1C(=O)CCC1=O)Nc1ccc(Cl)c(C(F)(F)F)c1 0.9, COc1ccc2occ(C(=O)c3ccc(N=C(C)N(C)C)cc3)c2c1 0.9, CC(Nc1nc(N2CCCC2)nc2ccccc12)c1ccccc1 (stereo not drawn) 1, O=C(Cc1c(F)cccc1Cl)N1CCN(C(=O)c2ccco2)CC1 0.8, Cc1cc(Nc2ccccc2)n(CCC#N)n1 1, CC12CN(Cc3ccccc3)CC(C)(CN(Cc3ccccc3)C1)C2=NO 1.2, O=C(CCN1C(=O)COc2ccccc21)NCCCN1CCN(c2ccc(F)cc2)CC1 0.9, COc1ccc2nc(NC3=NCN(CC4CCCO4)CN3)nc(C)c2c1 (stereo not drawn) 0.9, N=c1c2c3c(sc2ncn1CCCN1CCOCC1)CCCCC3 0.9, Cc1ccc(C)c(N2CCN(C(=O)CCCCn3c(=O)[nH]c4ccccc4c3=O)CC2)c1 0.8, CSc1ccc(S(=O)(=O)NCc2ccc(Cl)cc2)cc1 0.8, CC1CN(C(=O)CN2C(=O)NC(C)(c3ccccc3)C2=O)CC(C)O1 (stereo not drawn) 0.9, COc1ccc(N2C(=O)C3CCCN3C2c2cc(OC)c(OC)cc2OC)cc1 (stereo not drawn) 0.9, CCOC(=O)C1C(=O)OC2(CCCC2)C1C(=O)OCC (stereo not drawn) 0.9, O=C(C1CCCO1)N(Cc1ccccc1)c1ccccc1 (stereo not drawn) 0.9, CC(C)(C)c1csc(NC2=NS(=O)(=O)c3ccccc32)n1 0.9, CCn1c(SCC(=O)Nc2cc(C)c(Cl)cc2OC)nnc1-c1ccco1 1, Cc1ccc(S(=O)(=O)c2c(N)n(C)c3nc4ccccc4nc23)cc1 0.9, COc1ccc(S(=O)(=O)N2CCCC(C(=O)Nc3ccc(NC(=O)c4ccccn4)cc3)C2)cc1 (stereo not drawn) 0.8, Cn1c(=NC(=O)c2ccco2)sc2cccc(F)c21 0.9, COC(=O)COc1ccc2oc(=O)cc(C)c2c1 1, CC(C)(C)n1nnc(CCc2nnn(C(C)(C)C)n2)n1 0.9, Clc1ccc(C2CC(c3cccs3)n3ncnc3N2)cc1Cl (stereo not drawn) 1, NC(=O)C1CCN(C2OC(=O)c3ccccc32)CC1 (stereo not drawn) 0.9, O=C(Nc1ccon1)c1sc2ccccc2c1Cl 1, Cc1ccc(C)n1C(Cc1ccccc1)C(=O)O (stereo not drawn) 0.8, Cc1cccc(OCc2nnc(SCC(=O)N3CCN(C(=O)c4ccco4)CC3)n2C)c1C 0.9, CC(C)c1ccc(NC(=O)NC2CCCCC2)cc1 0.9, CC1(C)Cc2c(C#N)c(SCc3nc4ccccc4[nH]3)nc(N3CCOCC3)c2CO1 1, O=C(CN(Cc1ccccc1)C(=O)c1ccc2c(c1)OCCO2)NCc1ccc2c(c1)OCO2 0.9, Cc1c2cn[nH]c(=O)c2c(C)n1Cc1ccc(F)cc1 0.9, Cc1ccc(S(=O)(=O)NCC(=O)N(CC(=O)NC2CCCCC2)Cc2ccco2)cc1 0.9, CCCNC(=O)C1CC(=O)N(c2ccc(OCC(=O)Nc3cccc(C)c3C)cc2)C1 (stereo not drawn) 1, Cc1ccc(O)c(NC(=O)COc2cc(C)ccc2C)c1 0.9, COc1cc(C2C(C(=O)c3sc(C)nc3C)=C(O)C(=O)N2CCN(C)C)cc(OC)c1OC (stereo not drawn) 0.9, CC1(C)CC(=O)C=C(NC2CC(C)(C)NC(C)(C)C2)C1 0.9, O=C(c1ccccc1)c1ccc(OC(=O)N2CCCC2)cc1 0.9, Nc1nnc(C2CCCC2)s1 0.9, CCOc1ccc(CCNC(=O)C(CC)n2nc(C)n3c(cc4sccc43)c2=O)cc1OCC (stereo not drawn) 1, Cc1cc(C(=O)N2CCN(c3ccccn3)CC2)c(C)o1 0.9, CCn1c(=N)n(CC(=O)c2cccc(OC)c2)c2ccccc21 1, Cc1ccc(N2C(=O)c3oc4ccccc4c(=O)c3C2c2cccnc2)nc1 (stereo not drawn) 0.9, O=C(CCCOc1ccccc1)Nc1cccc(C(=O)O)c1 1, O=C1CN(C(=O)COC(=O)C2CC(=O)N(Cc3ccco3)C2)c2ccccc2N1 (stereo not drawn) 0.9, O=S(=O)(O)c1nc2ccccc2n1Cc1ccc(Cl)cc1Cl 0.9, Cc1cccc(N)c1SC1CCCCC1O (stereo not drawn) 0.9, CCC1=[N+]([O-])C(C)(/C(C)=N\O)N(O)C1(C)C (stereo not drawn) 1, COC(=O)[C@H](Cc1ccccc1)NC(=O)Nc1ccc(S(N)(=O)=O)cc1 0.9, CSCC[C@H](NC(=O)NCc1cccs1)C(=O)O 0.9, Cc1cc(Nc2cccc(C)c2C)n2ncnc2n1 1, CCOC(=O)c1sc(NC(=O)c2cc(S(=O)(=O)N3CCOCC3)ccc2C)nc1C 0.9, CCn1c(=O)cc(O)c2ccccc21 1, CCN(CC)CCN1C(=O)C(=O)/C(=C(/O)c2ccc(OC)c(OC)c2)C1c1ccccn1 (stereo not drawn) 1, O=C(c1cccs1)N1CCN(Cc2ccc3c(c2)OCO3)CC1 1, O=C1C(C=NCC2CCCO2)=C(O)c2ccccc21 (stereo not drawn) 1, CCOc1cc(S(=O)(=O)NC2CC(C)(C)NC(C)(C)C2)ccc1F 0.9, CC1CCN(c2nc3c(c(=O)[nH]c(=O)n3C)n2CCCc2ccccc2)CC1 1, CN1CCN(CC(O)COCc2ccc3c(c2)OCO3)CC1 (stereo not drawn) 1, O=C(CC1(O)C(=O)N(CN2CCOCC2)c2ccccc21)c1ccccc1 (stereo not drawn) 0.9, CC1CN(C(=O)c2ccc3c(c2)OCO3)OC(c2ccccc2)O1 (stereo not drawn) 1, Cc1cccc(N2CC(C)Cn3c2nc2c3c(=O)n(CC(=O)OCc3ccccc3)c(=O)n2C)c1 (stereo not drawn) 0.9, COCCCn1c(CCC(=O)O)ccc1-c1ccc(F)cc1 0.9, O=C(OCCO)c1cc(Cl)c(C(=O)OCCO)cc1Cl 0.9, COc1ccccc1N1CCN(Cc2ccc(OC)c3ccccc23)CC1 0.9, CCn1nnc(NC(=O)c2cc(Cl)c(OC)c(Cl)c2)n1 0.9, CCOc1ccc(N(CC(=O)OC)S(=O)(=O)c2c(C)noc2C)cc1 0.9, CCN1CCCC1CNC(=O)Cn1cnc2ccc(S(=O)(=O)N3CCC(C)CC3)cc2c1=O (stereo not drawn) 0.9, Cc1cc(N2C(=O)C(=O)/C(=C(/O)c3ccccc3)C2c2cccc(Br)c2)no1 (stereo not drawn) 1, CC(C)(CNCC(O)c1ccccc1)N1CCOCC1 (stereo not drawn) 0.9, CCc1nc(C)cn1S(=O)(=O)c1cc(OC)c(C)cc1C 0.9, CCn1cc(C(=O)N2CCN(Cc3ccc4c(c3)OCO4)CC2)c2cc(OC)c(OC)cc2c1=O 0.9, O=C(COc1ccccc1Cl)Nn1cnnc1 0.9, CCC(c1nnnn1Cc1ccco1)N(CCc1ccccc1)Cc1cc2cccc(C)c2[nH]c1=O (stereo not drawn) 0.9, CC(=O)Nc1ccc(S(=O)(=O)N2CCSCC2)cc1 1, CN1CCC2(CC1)NC(=O)NC2=O 1, CCOC(=O)c1cccc(NC(=O)CCn2nnc3ccccc32)c1 0.9, O=C(CSc1nnc(-c2cccs2)n1Cc1ccco1)c1ccc2c(c1)OCO2 0.9, Cc1ccc(C)n1-c1ccncc1 0.9, CCn1cc(C(=O)NC2CCCCCC2)c(=O)c2cc(S(=O)(=O)N3CCCCC3)ccc21 0.9, Cc1ccc2c(C(=O)CN3CCCC3)c(C)[nH]c2c1 0.9, CC(=O)N1CCN(CCN=CC2=C(O)CC(C)(C)CC2=O)CC1 0.9, O=C(COc1ccc2c3c(c(=O)oc2c1)CCC3)NC1CCCCC1 1, Cc1c(-c2nn(C)c(=O)c3ccccc23)oc2ccc(F)cc2c1=O 1
